Measurements reported in PubChem BioAssay (Tox21).
Results filed as inconclusive are left out. Active and inactive are the calls of the source. Unless noted, calls follow the shape of the dose curve; as a rule, active = well fitted curve in the direction sought with a large enough effect in the repeat runs; inconclusive = weak or mixed curves; inactive = no such curve, though single readings can be large; an effect the other way counts as inactive or inconclusive.

Experiments:
[1] = qHTS assay to identify small molecule agonists of H2AX - cell viability counter screen (AID 1224847; calls by dose curve; also: nearly all actives have a fitted effect of over 30% in size; also: potency is read from the fitted curve at half-maximal effect; as to activity change, negative = cytotoxicity: top concentration of the series differs between compounds)
Procedure, shortened: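 We seed wild-type CHO-K1 cells overnight, treat them for 3 hr at 37C with compounds in 15-concentration series, and quantify remaining viability by CellTiter-Glo luminescence.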

[2] = qHTS assay to identify small molecule antagonists of the estrogen related receptor (ERR) signaling pathway from Tox21 library (AID 1224848); also: nearly all actives have a fitted effect of over 50% in size; also: potency is read from the fitted curve at half-maximal effect
Procedure, shortened: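 Luciferase luminescence (ONE-Glo, 30 min room temperature) was the read-out. Cells of the NTP-supplied ERR line, 2,000 per well, were given 6 h at 37 C before compound addition in DMSO and 18 h exposure at 37 C.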

[3] = qHTS assay to identify small molecule agonists of the estrogen related receptor (ERR) signaling pathway from Tox21 library (AID 1224849; calls by dose curve; also: nearly all actives have a fitted effect of over 15% in size); conditions: ERR reporter cell line, ONE-Glo luciferase, 18 h; at 92.4 µM (top of the series) unless noted
Procedure, shortened: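 Reporter cells (ERR, NTP source) treated with Tox21 10K compounds 18 h, 37 C. Readout: ONE-Glo luminescence, 30 min RT.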

[4] = qHTS RealTime-Glo MT Cell Viability Assay in HepG2 cells - 24 hour (AID 1224867); also: nearly all actives have a fitted effect of over 50% in size; also: potency is read from the fitted curve at half-maximal effect
Procedure, shortened: (§1)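 HepG2 suspension premixed with RealTime-Glo reagents is plated at 600 cells per well and left 5 h at 37 C/5% CO2. Compounds in DMSO then go in, and bioluminescence reflecting viable cell number is recorded over 40 h.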

[5] = qHTS RealTime-Glo MT Cell Viability Assay in HEK293 cells - 32 hour (AID 1224868); also: nearly all actives have a fitted effect of over 50% in size; also: potency is read from the fitted curve at half-maximal effect; as to activity change, negative = cytotoxic: top concentration of the series differs between compounds
Procedure, shortened: (§2)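 Reads taken at 0, 8, 16, 24, 32 and 40 h from the same wells. HEK293 cells (600/well) carried RealTime-Glo reagents from seeding, with compound added after a 5 h settle at 37 C.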

[6] = A CellTox Green Cytotoxicity Assay to monitor cytotoxicity in HEK293 cells - 0 hour (AID 1224869); also: nearly all actives have a fitted effect of over 50% in size; also: potency is read from the fitted curve at half-maximal effect
Procedure, shortened: (§3)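 Homogeneous no-lysis format: HEK293 cell suspension mixed with CellTox Green reagent, seeded, incubated 5 h at 37 C/5% CO2, then dosed by pintool with compound in DMSO.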

[7] = qHTS RealTime-Glo MT Cell Viability Assay in HepG2 cells - 40 hour (AID 1224870); also: nearly all actives have a fitted effect of over 50% in size; also: potency is read from the fitted curve at half-maximal effect
Procedure, shortened: (§4)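 Real-time viability: cells seeded at 600 per well together with NanoLuc and cell-permeant prosubstrate, compounds added after 5 h incubation. Luminescence tracked at 0, 8, 16, 24, 32 and 40 h of exposure.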

[8] = A CellTox Green Cytotoxicity Assay to monitor cytotoxicity in HEK293 cells - 40 hour (AID 1224871); also: nearly all actives have a fitted effect of over 45% in size
Procedure, shortened: as §3

[9] = qHTS RealTime-Glo MT Cell Viability Assay in HepG2 cells - 8 hour (AID 1224873); also: nearly all actives have a fitted effect of over 55% in size; also: potency is read from the fitted curve at half-maximal effect
Procedure, shortened: as §4

[10] = qHTS RealTime-Glo MT Cell Viability Assay in HEK293 cells - 40 hour (AID 1224874); conditions: RealTime-Glo luminescence; max response: hits give low values; also: nearly all actives have a fitted effect of over 50% in size; also: potency is read from the fitted curve at half-maximal effect
Procedure, shortened: (§5)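 Measured as luminescence from the same continuously cultured HEK293 wells at successive time points (0, 8, 16, 24, 32, 40 h) after compound addition. Reagent present from seeding; dosing at 5 h; incubation 37 C.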

[11] = A CellTox Green Cytotoxicity Assay to monitor cytotoxicity in HEK293 cells - 24 hour (AID 1224875); also: nearly all actives have a fitted effect of over 45% in size; also: potency is read from the fitted curve at half-maximal effect
Procedure, shortened: as §3

[12] = A CellTox Green Cytotoxicity Assay to monitor cytotoxicity in HepG2 cells - 16 hour (AID 1224876); also: nearly all actives have a fitted effect of over 45% in size; also: potency is read from the fitted curve at half-maximal effect
Procedure, shortened: (§6)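 Fluorescent DNA-binding dye, 600 HepG2 cells/well, 5 h preincubation then compound in DMSO; same plates read at 0–40 h, 37 C.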

[13] = qHTS RealTime-Glo MT Cell Viability Assay in HepG2 cells - 32 hour (AID 1224877); also: nearly all actives have a fitted effect of over 55% in size; also: potency is read from the fitted curve at half-maximal effect
Procedure, shortened: as §1

[14] = A CellTox Green Cytotoxicity Assay to monitor cytotoxicity in HepG2 cells - 24 hour (AID 1224878); also: nearly all actives have a fitted effect of over 45% in size; also: potency is read from the fitted curve at half-maximal effect
Procedure, shortened: as §6

[15] = A CellTox Green Cytotoxicity Assay to monitor cytotoxicity in HepG2 cells - 40 hour (AID 1224879); also: nearly all actives have a fitted effect of over 40% in size; also: potency is read from the fitted curve at half-maximal effect
Procedure, shortened: as §6

[16] = qHTS RealTime-Glo MT Cell Viability Assay in HEK293 cells - 0 hour (AID 1224880); also: nearly all actives have a fitted effect of over 45% in size; also: potency is read from the fitted curve at half-maximal effect; as to activity change, negative = cytotoxicity: top concentration of the series differs between compounds
Procedure, shortened: as §5

[17] = A CellTox Green Cytotoxicity Assay to monitor cytotoxicity in HEK293 cells - 32 hour (AID 1224881); also: nearly all actives have a fitted effect of over 40% in size; also: potency is read from the fitted curve at half-maximal effect
Procedure, shortened: as §3

[18] = A CellTox Green Cytotoxicity Assay to monitor cytotoxicity in HepG2 cells - 32 hour (AID 1224883); also: nearly all actives have a fitted effect of over 50% in size; also: potency is read from the fitted curve at half-maximal effect
Procedure, shortened: as §6

[19] = A CellTox Green Cytotoxicity Assay to monitor cytotoxicity in HepG2 cells - 0 hour (AID 1224882); also: nearly all actives have a fitted effect of over 35% in size
Procedure, shortened: as §6

[20] = qHTS RealTime-Glo MT Cell Viability Assay in HEK293 cells - 16 hour (AID 1224872)
Procedure, shortened: as §2
% is scaled to controls: 0 for no effect and ±100 for the full control effect.

COc1cc(OC)nc(NC(=O)NS(=O)(=O)Nc2ccccc2C(=O)N(C)C)n1
inactive: Potency [1] | Potency [2] | activity change, positive = activation [3] -7.75% | Potency [4] | Potency [5] | Potency [6] | Potency [7] | Potency [8] | Potency [9] | max response [10] 6.33% | Potency [11] | Potency [12] | Potency [13] | Potency [14] | Potency [15] | Potency [16] | Potency [17] | Potency [18]

Nc1ccc2c(S(=O)(=O)O)cccc2c1S(=O)(=O)O
inactive: Potency [1] | Potency [2] | activity change, positive = activation [3] -1.51% [at 42.5 µM] | Potency [4] | Potency [5] | Potency [6] | Potency [7] | Potency [9] | max response [10] 5.38% | Potency [11] | Potency [12] | Potency [13] | Potency [14] | Potency [15] | Potency [16] | Potency [17] | Potency [19] | Potency [18]

C=CC(=O)O[C@H]1C[C@@H]2CC[C@@]1(C)C2(C)C
inactive: Potency [1] | Potency [2] | activity change, positive = activation [3] 1.18% | Potency [4] | Potency [5] | Potency [6] | Potency [7] | Potency [20] | Potency [9] | max response [10] 3.56% | Potency [11] | Potency [12] | Potency [13] | Potency [14] | Potency [15] | Potency [16] | Potency [19] | Potency [18]

Cc1c[nH]c(=O)[nH]c1=O
inactive: Potency [1] | Potency [2] | activity change, positive = activation [3] 0.0206% | Potency [4] | Potency [5] | Potency [6] | Potency [7] | Potency [8] | Potency [20] | Potency [9] | max response [10] 10.6% | Potency [11] | Potency [13] | Potency [16] | Potency [17]

CCCCCCCCOC(=O)c1cc(O)c(O)c(O)c1
active: Potency [1] 89.8 µM | Potency [2] 3.44 µM | Potency [4] 19.5 µM | Potency [5] 11 µM | Potency [9] 17.4 µM | Potency [10] 11 µM | Potency [13] 19.5 µM | Potency [14] 43.6 µM | Potency [15] 24.5 µM | Potency [18] 43.6 µM
inactive: activity change, positive = activation [3] -45.2% | Potency [6] | Potency [16] | Potency [19]

CCCCCCCCc1ccc(Nc2ccc(CCCCCCCC)cc2)cc1
inactive: Potency [1] | Potency [2] | activity change, positive = activation [3] -4.1% [at 42.5 µM] | Potency [4] | Potency [5] | Potency [6] | Potency [7] | Potency [8] | Potency [20] | Potency [9] | max response [10] -0.6% | Potency [11] | Potency [12] | Potency [13] | Potency [14] | Potency [15] | Potency [16] | Potency [17] | Potency [19] | Potency [18]

Oc1ccc(C2(c3ccc(O)c(C4CCCCC4)c3)CCCCC2)cc1C1CCCCC1
active: Potency [1] 22.5 µM | Potency [2] 38.6 µM | Potency [4] 34.7 µM | Potency [5] 38.9 µM | Potency [7] 34.7 µM | Potency [9] 43.6 µM | Potency [10] 24.5 µM | Potency [12] 34.7 µM | Potency [13] 34.7 µM | Potency [14] 34.7 µM | Potency [15] 24.5 µM | Potency [16] 49 µM | Potency [18] 34.7 µM
inactive: activity change, positive = activation [3] -70.3% | Potency [6] | Potency [8] | Potency [11] | Potency [17] | Potency [19]

Nc1cc([N+](=O)[O-])ccc1Cl
inactive: Potency [1] | Potency [2] | activity change, positive = activation [3] 1.59% | Potency [4] | Potency [5] | Potency [6] | Potency [7] | Potency [8] | Potency [20] | Potency [9] | max response [10] 0.705% | Potency [11] | Potency [12] | Potency [15] | Potency [16] | Potency [17] | Potency [18]

CCCCCCCCCCCCCCCCC(C(=O)O)C(O)(CC(=O)O)C(=O)O (configuration not stated)
inactive: Potency [1] | Potency [2] | activity change, positive = activation [3] -3.01% [at 42.5 µM] | Potency [4] | Potency [5] | Potency [6] | Potency [7] | Potency [8] | Potency [20] | Potency [9] | max response [10] -0.507% | Potency [11] | Potency [13] | Potency [16] | Potency [17] | Potency [19]

CN(C[C@@H](CC[N+]12CCC(C3CCCCC3)(CC1)CC2)c1ccc(Cl)c(Cl)c1)C(=O)c1cc(C(F)(F)F)cc(C(F)(F)F)c1
active: Potency [1] 50.5 µM | Potency [2] 27.3 µM | Potency [4] 21.9 µM | Potency [5] 2.19 µM | Potency [7] 21.9 µM | Potency [9] 24.5 µM | Potency [10] 2.19 µM | Potency [11] 24.5 µM | Potency [12] 24.5 µM | Potency [14] 24.5 µM | Potency [15] 24.5 µM | Potency [17] 34.7 µM | Potency [18] 24.5 µM
inactive: activity change, positive = activation [3] -78.4% | Potency [6] | Potency [16] | Potency [19]

O=C1OC2(c3ccccc31)c1ccc(O)c(Br)c1Oc1c2ccc(O)c1Br
inactive: Potency [1] | Potency [2] | activity change, positive = activation [3] -9.26% | Potency [4] | Potency [5] | Potency [7] | Potency [13]
active: Potency [6] 6.16 µM | Potency [11] 6.92 µM

O=C(O)C[C@H](O)C[C@H](O)/C=C/c1c(C2CC2)nc2ccccc2c1-c1ccc(F)cc1
active: activity change, positive = activation [3] 31.2% [at 19 µM] | Potency [15] 2.61 µM | Potency [18] 2.61 µM
inactive: activity change, negative = cytotoxicity [1] -0.332% [at 31.6 µM] | activity, negative = inhibition [2] 60.7% [at 19 µM] | activity change, negative = cytotoxicity [4] -20.3% [at 15.8 µM] | activity change, negative = cytotoxic [5] -6.08% [at 15.8 µM] | cytotoxicity [6] -2.87% [at 15.8 µM] | activity change, negative = cytotoxic [7] -27.7% [at 15.8 µM] | cytotoxicity increase [8] 1.42% [at 15.8 µM] | activity change, negative = cytotoxicity [20] 7.11% [at 15.8 µM] | viability change, negative = cytotoxic [9] 4.17% [at 15.8 µM] | max response [10] -20.4% | activity change [11] 1.41% [at 15.8 µM, hits give high values] | cytotoxicity increase [12] 7.91% [at 15.8 µM] | activity change, negative = cytotoxic [13] -27.7% [at 15.8 µM] | activity change, negative = cytotoxicity [16] 8.78% [at 15.8 µM] | cytotoxicity [19] 0.628% [at 15.8 µM]

CCCCCCCCSCc1cc(C)c(O)c(CSCCCCCCCC)c1
inactive: Potency [1] | Potency [2] | activity change, positive = activation [3] 3.09% | Potency [4] | Potency [5] | Potency [6] | Potency [7] | Potency [9] | max response [10] -17.7% | Potency [11] | Potency [12] | Potency [13] | Potency [14] | Potency [15] | Potency [16] | Potency [17] | Potency [19] | Potency [18]
